The values that follow come from PubChem BioAssay.

The structures appear in SMILES notation. Activity calls are given as the source filed them.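 How the source made its calls, unless noted: active means visual image review flags a hit and inhibition of aggregation exceeds 20%; inconclusive means visual hit but inhibition at or below 20%; inactive means no hit on visual image review.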

Assay [1] in a line: inhibitors of TNFa-induced NFkB p65 translocation, primary screen, imaging, HUVEC, MLSMR starter and 10KST1 sets (AID 438;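 active means inhibition above 20% together with a positive visual image hit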;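 further: compound added about 3h40 before a 20 min TNFalpha stimulation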;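 on inhibition: signal is the nuclear over cytoplasmic p65 intensity ratio per well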). Conditions: HUVEC TNFa-induced p65 nuclear translocation; cell count: measured here: nuclei count (cytotoxicity indicator), at 2.08 µM; inhibition: at 2 µM, stronger effect = higher value, 0% TNFa-plus-vehicle, 100% no-TNFa wells.
The nature of assay [2]: reduction of polyQ htt aggregates in cells – imaging, exon1htt(103Q)mCFP cells, high-content imaging, primary screen (AID 483).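 Further: compound exposure lasted 3 days before fixation.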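 On nuclei count: percent of the per-plate median nuclei count of sample wells.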 Conditions: exon1htt(103Q)mCFP cell line, aggregate imaging, at 2 µM; inhibition of aggregation: stronger effect = higher value; nuclei count: measured here: cell count, toxicity.
Assay [3] can be described thus: endothelial E-selectin expression blockers – imaging, HUVEC, immunofluorescence, MLSMR starter and 10KST1 sets, primary screen (AID 487;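 active means visually confirmed hit in the image check and inhibition above 20%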;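 on inhibition: signal is fraction of cell area covered by stained E-selectin grains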;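 on nuclei count: 100% = median nuclei count of all wells on the same plate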). Conditions: HUVEC TNFalpha-induced E-selectin immunofluorescence imaging, at 2 µM; inhibition: stronger effect = higher value; nuclei count: measured here: cell number, toxicity.
The target of assay [4] is Voltage-gated potassium channel subunit beta-2 (Rattus norvegicus) (UniProt P62483). Nature of the assay: inhibitors of rat Kvbeta2 reductase activity – biochemical, NADPH fluorescence, primary screen (AID 622;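 active means fluorescence slope higher than the sample average by over 3 SD, cut at about -0.22 in these data, passing the limit was not always enough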;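 further: slope of raw intensity against log time taken from 70 to 1610 s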). Particulars: recombinant KvBeta, 4-cyanobenzaldehyde reduction, at 10 µM, stronger effect = higher value.
Voltage-gated potassium channel subunit beta-2 (Rattus norvegicus), sequence (P62483 whole entry, looked up): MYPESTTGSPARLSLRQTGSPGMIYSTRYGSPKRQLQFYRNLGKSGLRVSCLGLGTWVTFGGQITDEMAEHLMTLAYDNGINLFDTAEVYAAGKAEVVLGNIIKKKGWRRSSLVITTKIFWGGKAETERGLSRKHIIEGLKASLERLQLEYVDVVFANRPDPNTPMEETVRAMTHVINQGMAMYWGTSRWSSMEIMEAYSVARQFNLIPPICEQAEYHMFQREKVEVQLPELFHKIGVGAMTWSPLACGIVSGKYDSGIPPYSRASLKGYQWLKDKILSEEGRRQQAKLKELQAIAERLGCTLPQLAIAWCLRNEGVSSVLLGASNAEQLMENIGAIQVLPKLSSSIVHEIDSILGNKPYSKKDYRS
Assay [5] shares this target. The experiment in a line: enhancers of rat Kvbeta2 NADPH turnover – biochemical, NADPH fluorescence, primary screen (AID 623;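 active means NADPH fluorescence slope more negative than the mean of all samples by about 3 SD, 99.7% confidence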;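 further: fluorescence intensity change per second fitted from 20 to 320 s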). Particulars: Recombinant KvBeta, NADPH fluorescence decrease slope, 10 min; at 10 µM; stronger effect = lower value.
The target in assay [6] is Alpha-2C adrenergic receptor (Homo sapiens) (UniProt P18825). The experiment in a line: compounds altering alpha2C-coupled GIRK flux – cell-based, HEK293 alpha2C/GIRK1/2, thallium flux, primary screen (AID 624;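 active means fluorescence slope after compound addition differing from the mean of all screened samples at 99.7% confidence, in either direction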;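 further: slope of fluorescence ratio to pre-addition baseline per second over 15 to 24 s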). Conditions: thallium flux BTC fluorescence, at 10 µM, actives lie on both sides.
Alpha-2C adrenergic receptor (Homo sapiens), sequence (P18825 whole entry, looked up): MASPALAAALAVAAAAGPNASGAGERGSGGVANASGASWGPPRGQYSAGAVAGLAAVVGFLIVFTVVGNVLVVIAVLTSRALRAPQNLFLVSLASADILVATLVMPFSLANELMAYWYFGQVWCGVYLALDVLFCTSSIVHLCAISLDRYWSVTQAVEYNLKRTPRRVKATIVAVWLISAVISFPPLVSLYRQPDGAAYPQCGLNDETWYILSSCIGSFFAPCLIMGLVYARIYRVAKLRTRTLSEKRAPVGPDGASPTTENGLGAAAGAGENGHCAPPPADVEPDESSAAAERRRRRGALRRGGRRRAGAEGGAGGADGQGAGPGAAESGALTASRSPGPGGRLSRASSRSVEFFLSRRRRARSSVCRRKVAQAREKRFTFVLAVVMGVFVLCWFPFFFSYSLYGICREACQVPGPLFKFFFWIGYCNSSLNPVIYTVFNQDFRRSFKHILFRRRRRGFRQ
Assay [7] is described as follows: blockers of RIG-like receptor reporter activation – cell-based, Sendai virus stimulus, luciferase, 10K MLSCN set, TLR/RLR signaling modifier project, primary screen (AID 602276;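 active means inhibition at or above 50% at 10 µM; inactive means inhibition below 50%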;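 further: firefly luciferase from ISG56 promoter only with Renilla not read in this screen; 0% = Sendai virus plus DMSO and 100% = medium plus DMSO without virus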). Particulars: HEK293 RL24 IRF3 luciferase reporter, at 10 µM, stronger effect = higher value. For orientation: A reporter such as luciferase makes a cellular process visible.
The nature of assay [8]: TLR3 IRF3 reporter activation blockers – cell-based, poly I:C stimulus, luciferase, 10K MLSCN set, primary screen (AID 602277;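 active means inhibition of the reporter signal at or above 50%; inactive means inhibition below 50%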). Conditions: HEK293-TLR3 RL24 IRF3 luciferase reporter, at 10 µM, stronger effect = higher value.

Turning to `CCOc1ccc(-c2nnc3sc(-c4c(OC)cccc4OC)nn23)cc1`, the cell count in assay [1] came out at 434. Also, the inhibition in assay [1] is 2.8% (inactive); in assay [3], -65.6% (inactive); in assay [7], 10.1% (inactive); in assay [8], 3.17% (inactive). Moreover, the inhibition of aggregation in assay [2] is 0.4% (inactive). The nuclei count in assay [2] came to 102%; in assay [3], 111%. Besides, the fluorescence slope in assay [4] is -0.609 (inactive). Also, the NADPH fluorescence slope in assay [5] is -3.7e-05 (inactive). The slope in assay [6] was 0.00506 (inactive).

With `CCOC(=O)N1CCC(Nc2ncnc3c2cnn3-c2ccc(C)cc2C)CC1`, the cell count in assay [1] was found to be 684. The inhibition in assay [1] was -0.8% (inactive); in assay [3] it was -36.3% (inactive); in assay [7], 3.02% (inactive); in assay [8], -54.1% (inactive). Besides, the inhibition of aggregation in assay [2] is 6.9% (inactive). The values for the nuclei count in assay [2] and in assay [3] were 92.6% and 124%, respectively. Further, in assay [4], the fluorescence slope was -0.529 (inactive). Further, the NADPH fluorescence slope in assay [5] is -4.5e-05 (inactive). Besides, the slope in assay [6] is 0.00533 (inactive).

Consider `O=C(Nc1ccccc1C(=O)N1CCOCC1)C1COc2ccccc2O1` (centres undefined), for which the cell count in assay [1] is 355. The inhibition in assay [1] was 3.3% (inactive); in assay [3], -70.1% (inactive); in assay [7] it was 6.31% (inactive); in assay [8], 11.6% (inactive). For the same molecule, in assay [2], the inhibition of aggregation was -5.7% (inactive). The nuclei count in assay [2] was 105%; in assay [3], 123%. For the same molecule, the fluorescence slope in assay [4] was -0.437 (inactive). Moreover, in assay [5], the NADPH fluorescence slope was -1.5e-05 (inactive). The slope in assay [6] is 0.00506 (inactive).

As for `CCOc1ccc(-c2nc(C#N)c(N3CCN(C)CC3)o2)cc1`, in assay [1], the cell count turned out to be 447. Besides, the inhibition was 7.9% (inactive) in assay [1], -123% (inactive) in assay [3], 10.5% (inactive) in assay [7] and 11% (inactive) in assay [8]. Further, the inhibition of aggregation in assay [2] is -9.4% (inactive). Also, the nuclei count in assay [2] came to 102%; in assay [3] it was 127%. Moreover, the fluorescence slope in assay [4] was -0.415 (inactive). Also, in assay [5], the NADPH fluorescence slope was -1.8e-05 (inactive). Also, the slope in assay [6] is 0.00522 (inactive).

Take `CCCS(=O)(=O)N1CCCC(C(=O)NC2CCCC(C)C2C)C1` (centres undefined): the cell count in assay [1] was 357. The inhibition in assay [1] was -0.5% (inactive); in assay [3], -13.1% (inactive); in assay [7], 9.58% (inactive); in assay [8] it was -2.45% (inactive). For the same molecule, the inhibition of aggregation in assay [2] is 7.4% (inactive). The nuclei count in assay [2] was found to be 92.6%; in assay [3] it was 105%. Moreover, in assay [4], the fluorescence slope was -0.551 (inactive). Also, the NADPH fluorescence slope in assay [5] was 2.2e-05 (inactive). In addition, the slope in assay [6] is 0.00599 (inactive).

Take `O=C(CSc1nc(O)c(Cc2ccccc2)c(=O)[nH]1)Nc1ccccc1`: in assay [1], the cell count was determined as 366. Besides, the inhibition in assay [1] was 5.3% (inactive); in assay [3], 5.2% (inactive); in assay [7] it was 3.29% (inactive); in assay [8] it was 24.3% (inactive). Besides, the inhibition of aggregation in assay [2] was 0.2% (inactive). Also, the nuclei count in assay [2] came to 95.2%; in assay [3], 115%. Moreover, in assay [4], the fluorescence slope is -0.44 (inactive). The NADPH fluorescence slope in assay [5] is -3e-05 (inactive). Besides, the slope in assay [6] was 0.00311 (inactive).

For `COc1ccc(CN(C2CCCC2)S(=O)(=O)c2ccc(-n3cnnn3)cc2)cc1OC`, in assay [1], the cell count came out at 527. The inhibition in assay [1] is -5.8% (inactive); in assay [3], -39.4% (inactive); in assay [7], 15.1% (inactive); in assay [8] it was 18.9% (inactive). Besides, the inhibition of aggregation in assay [2] is -15% (inactive). Also, the nuclei count in assay [2] is 115%; in assay [3] it was 124%. Besides, the fluorescence slope in assay [4] was -0.57 (inactive). Besides, in assay [5], the NADPH fluorescence slope was -1.6e-05 (inactive). In addition, the slope in assay [6] is 0.00406 (inactive).

As for `COc1ccc(C(=O)N2CCN(S(=O)(=O)c3cc(Cl)ccc3OC)CC2)cc1`, the cell count in assay [1] amounted to 398. Besides, the inhibition in assay [1] was 7.3% (inactive); in assay [3], -74.2% (inactive); in assay [7], 16.1% (inactive); in assay [8], 18% (inactive). Moreover, in assay [2], the inhibition of aggregation is -29.4% (inactive). Also, the values for the nuclei count in assay [2] and in assay [3] were 64.6% and 106%, respectively. Also, the fluorescence slope in assay [4] is -0.368 (inactive). Moreover, the NADPH fluorescence slope in assay [5] was -2.2e-05 (inactive). The slope in assay [6] was 0.00259 (inactive).

On to `CCOC(=O)N1CCC(NC(=O)CCN2C(=O)COc3ccccc32)CC1`, for which the cell count in assay [1] is 322. The inhibition is -2.6% (inactive) in assay [1], -22.4% (inactive) in assay [3], 17% (inactive) in assay [7] and 17.2% (inactive) in assay [8]. Moreover, the inhibition of aggregation in assay [2] is 11.5% (inactive). For the same molecule, the nuclei count in assay [2] came out at 106%; in assay [3] it was 127%. Further, the fluorescence slope in assay [4] was -0.27 (inactive). In addition, the NADPH fluorescence slope in assay [5] was 1.7e-05 (inactive). Further, in assay [6], the slope was 0.00554 (inactive).

As for `N#Cc1nc(-c2ccco2)oc1NCc1ccco1`, the cell count in assay [1] was 658. The inhibition is -9.1% (inactive) in assay [1], -12.2% (inactive) in assay [3], -2.68% (inactive) in assay [7] and -30.9% (inactive) in assay [8]. Further, in assay [2], the inhibition of aggregation is -10.1% (inactive). In addition, the nuclei count was determined as 120% in assay [2] and 98.2% in assay [3]. Moreover, in assay [4], the fluorescence slope was -0.375 (inactive). For the same molecule, the NADPH fluorescence slope in assay [5] was 5.2e-05 (inactive). For the same molecule, the slope in assay [6] is 0.00582 (inactive).

Consider `CC(C)Oc1cc2oc(=O)c3c(c2cc1Cl)CCC3`, for which, in assay [1], the cell count was found to be 385. The inhibition in assay [1] was 0.8% (inactive); in assay [3], -10.2% (inactive); in assay [7] it was -1.44% (inactive); in assay [8], -17.4% (inactive). In addition, in assay [2], the inhibition of aggregation is -21.6% (inactive). The figures for the nuclei count in assay [2] and in assay [3] were 56.6% and 96.1%, respectively. In addition, the fluorescence slope in assay [4] is -0.445 (inactive). Further, the NADPH fluorescence slope in assay [5] is 2.2e-05 (inactive). Further, in assay [6], the slope was 0.00687 (inactive).

For the molecule `CSc1cccc(NS(=O)(=O)c2ccccc2)c1`, in assay [1], the cell count was 420. For the same molecule, the inhibition is -1.4% (inactive) in assay [1], -38% (inactive) in assay [3], 9.48% (inactive) in assay [7] and 27.9% (inactive) in assay [8]. In addition, the inhibition of aggregation in assay [2] was -3.4% (inactive). Also, the figures for the nuclei count in assay [2] and in assay [3] were 99.5% and 106%, respectively. Besides, the fluorescence slope in assay [4] was -0.283 (inactive). Moreover, the NADPH fluorescence slope in assay [5] was -2.2e-05 (inactive). Also, the slope in assay [6] is 0.00527 (inactive).

As for `Cc1cc2nc(C3CCN(CC4COc5ccccc5O4)CC3)[nH]c2cc1C` (centres undefined), the cell count in assay [1] is 746. In addition, the inhibition in assay [1] was -8.3% (inactive); in assay [3], -56.9% (inactive); in assay [7], -0.371% (inactive); in assay [8], -21.4% (inactive). In addition, in assay [2], the inhibition of aggregation is -2.5% (inactive). Further, the nuclei count in assay [2] was found to be 92%; in assay [3], 107%. Further, the fluorescence slope in assay [4] is -0.433 (inactive). Further, the NADPH fluorescence slope in assay [5] is -1.9e-05 (inactive). The slope in assay [6] was 0.00449 (inactive).

For `Cc1ccc(Cn2c(CN3CCOCC3)nc3c2c(=O)n(C)c(=O)n3C)cc1`, the cell count in assay [1] amounted to 332. The inhibition is 19.7% (inactive) in assay [1], -3.6% (inactive) in assay [3], 2.2% (inactive) in assay [7] and 26.6% (inactive) in assay [8]. For the same molecule, the inhibition of aggregation in assay [2] is 16.7% (inactive). The nuclei count in assay [2] and in assay [3] was 104% each time. For the same molecule, the fluorescence slope in assay [4] was -0.48 (inactive). In addition, the NADPH fluorescence slope in assay [5] was -4.2e-05 (inactive). Also, the slope in assay [6] was 0.00599 (inactive).

One may read the inhibition as the change of the read-out against control, counted positive when it falls.
